# Measured values from PubChem BioAssay (NCATS).
# Records with an inconclusive call do not appear. Where a call stands in place of a potency, no number is given. Calls of active or inactive are those of the source. Calls come from the whole dose curve; as a rule, active = well fitted inhibition curve with a large enough effect; inconclusive = small, poorly fitted or top-dose-only effect; inactive = no such curve, though single readings can be large or run the other way.
# Assay: Primary qHTS for small molecule stabilizers of the endoplasmic reticulum resident proteome: Secreted ER Calcium Modulated Protein (SERCaMP) assay (AID 1508630)
# Conditions: SH-SY5Y GLuc-SERCaMP (Gaussia luciferase released on ER calcium loss) secretion, thapsigargin, luminescence; series mostly up to 38.4 µM
# Summary of the method: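 GLuc-SERCaMP-expressing SH-SY5Y cells, pretreated 16 h with compound, are challenged with thapsigargin to empty ER calcium stores; after 4 h, coelenterazine is added directly to the medium and luminescence is imaged.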
row,SMILES,Potency
1,Cn1c2cc(S(C)=O)sc2c2cnn(Cc3cccc(N)c3)c(=O)c21 (stereo not drawn),inactive
2,CC[C@H]1CN2CCc3cc(OC)c(OC)cc3[C@H]2C[C@@H]1C[C@@H]1NCCc2cc(OC)c(OC)cc21,inactive
3,CC=C1NC(=O)[C@H]2CSSCCC=C[C@H](CC(=O)N[C@H](C(C)C)C(=O)N2)OC(=O)[C@H](C(C)C)NC1=O,inactive
4,Cc1c(Cn2c(C)nc3c(C(=O)O)cc(N4CCOCC4)cc32)cccc1C(F)(F)F,inactive
5,CC1=C(CO)C(=O)O[C@@H]([C@@H](C)[C@H]2CC[C@H]3[C@@H]4C[C@H]5O[C@]56[C@@H](O)C=CC(=O)[C@]6(C)[C@@H]4CC[C@]23C)C1,inactive
6,CC=CC1=C(C(=O)O)N2C(=O)[C@H](NC(=O)[C@H](N)c3ccc(O)cc3)[C@@H]2SC1,inactive
7,Cc1cc(Nc2cc(N3CCN(C)CC3)nc(C=Cc3ccccc3)n2)n[nH]1,inactive
8,C[C@H]1C[C@@H]2[C@@H]([C@@H](O)C[C@@]3(C)[C@H]2CC[C@]3(O)C(=O)CO)[C@@]2(C)C=CC(=O)C=C12,inactive
9,CC(NCc1ccc2c(c1)nc(NC(=O)c1ccc(-c3cn[nH]c3)s1)n2CC(C)(C)O)C(C)(C)C (stereo not drawn),inactive
10,CCCCN1CCC(CNC(=O)c2c3n(c4ccccc24)CCCO3)CC1,inactive
11,COc1cc(=C2C=c3ccccc3=N2)[nH]c1=Cc1[nH]c(C)cc1C,inactive
12,O=C(C=Cc1cccc(S(=O)(=O)Nc2ccccc2)c1)NO,inactive
13,COC(=O)[C@]12CCC(C)(C)C[C@@H]1[C@@H]1C(=O)C=C3[C@@]4(C)C=C(C#N)C(=O)C(C)(C)[C@@H]4CC[C@@]3(C)[C@]1(C)CC2,inactive
